Among the data in PubChem BioAssay AID2016 (NMMLSC, 2009) are GFP response vs DMSO values, retold here.

Screen size: about 330,000 compounds; about 1,700 (0.52%) were called active. The full list was thinned out, with actives kept by preference. Values without a mark were called inactive.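 The calls were made as follows: active = GFP response versus DMSO above a set limit, roughly screen mean plus 3 SD (cut at about 180% in these data); inconclusive = fewer than 70 cells counted for a yeast strain; inactive = the rest.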

A short description of the assay: modulators of MEP2-GFP levels in yeast, primary screen, S. cerevisiae, multiplex flow cytometry, MLPCN library (AID 2016).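 Also: median GFP fluorescence of the barcode-gated MEP2-GFP cells per well.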 The note with it: S. cerevisiae MEP2-GFP strain, 3 h, at 10 µM, hits give high values, 100% = DMSO control level. On the technique in general: Flow cytometry measures light scatter and fluorescence of single cells or particles in a stream.
As to `CC(=O)OC(C(=O)NCCc1ccccc1)c1cccnc1` (stereo not drawn), the GFP response vs DMSO is 234% [may fluoresce violet] (active).
`CCOc1ccc(NS(=O)(=O)c2ccc(C(=O)NCC(c3ccccc3OC)N3CCCC3)cc2)cc1` (stereo not drawn): the GFP response vs DMSO was 102%.
Under `Cc1nc2c(ncn2-c2ccccc2)c(=O)n1NC(=O)CN1CCCC1` stands 194% [may fluoresce violet] (active); under `Cc1cc(OCC(=O)Nc2c(C)n(C)n(-c3ccccc3)c2=O)ccc1[N+](=O)[O-]`, 112%; under `COc1ccc(C(=O)Nc2cccc(S(C)(=O)=O)c2)cc1`, 112%.
In the case of `COc1ccc(CNC(=O)CCn2cccc2)cc1`, the GFP response vs DMSO was 94.3%.
For `CCOc1ccc(Br)cc1CSC(=N)N` the value was 103%; for `CN(c1ccccc1)c1ccc(/C=c2\s/c(=C(/C#N)C(=O)C(C)(C)C)n(Cc3ccco3)c2=O)cc1`, 343% (active).
Under `CC(=O)Nc1ccc(Nc2nc3c(S(=O)(=O)c4ccc(C)c(C)c4)nnn3c3ccccc23)cc1` stands 103%; under `CCSC1=NCCN1C(=O)c1ccc(S(=O)(=O)N(CC)CC)cc1`, 106%; under `O=C(Nc1ccc(S(=O)(=O)NCC2CCCO2)cc1)c1ccc(F)cc1` (stereo not drawn), 101%.
In the case of `O=S(=O)(NCC1CN(S(=O)(=O)c2ccc3c(c2)OCCO3)C1)c1c(F)cccc1F`, the GFP response vs DMSO was 103%.
Take `CCN(CC(=O)NC(=O)NCc1ccccc1)Cc1nc2ccccc2c(=O)[nH]1`: the GFP response vs DMSO was 98.5%.
Under `CNC(=O)Nc1cc(C(C)(C)C)no1` stands 107%.
Consider `CCc1ccccc1NC(=O)CSc1nnc([C@@H](NC(=O)OC(C)(C)C)C(C)CC)o1` (stereo partly drawn), for which the GFP response vs DMSO was 193% [may fluoresce violet] (active).
For `COc1ccc(CNC(=O)CN2CCC(n3nnc4cc(F)ccc43)CC2)cc1` the value was 88.8%; for `COCc1cc(=O)n2[nH]c(C)c(-c3ccccc3)c2n1`, 97.4%.
Take `Cc1ccc(N2C(=O)C3N=NN(CC(=O)N4N=C(c5cccc6ccccc56)CC4c4ccccc4)C3C2=O)cc1` (stereo not drawn): the GFP response vs DMSO was 102%.
With `CCOc1cc2[nH]c(=O)n(CCC(=O)NCc3ccc(OC)cc3)c(=O)c2cc1OCC`, the GFP response vs DMSO was 223% [may fluoresce violet] (active).
Turning to `CCOC(=O)N1CCN(C(=O)CNC(=O)Cc2ccc(Cl)cc2)CC1`, the GFP response vs DMSO was 106%.
As to `COCCn1c(C)cc(C(=O)CSc2nnc(C3CC3)n2C2CC2)c1C`, the GFP response vs DMSO was 101%.
With `C[N+](C)(C)CCNC(=O)c1cc[n+](Cc2ccccc2)c(/C=N/O)c1`, the GFP response vs DMSO was 104%.
For `CCN(C[C@H]1N[C@@](Cc2ccccc2)(C(=O)OC)[C@H]2C(=O)N(Cc3ccccc3)C(=O)[C@@H]12)C(=O)c1ccc(C)cc1` the value was 84.7%.
Under `O=C(Cn1[nH]c(=O)c2ccccc2c1=O)Nc1cccc(-c2nnc3n2CCCCC3)c1` stands 224% [may fluoresce violet] (active); under `Cc1ccc(S(=O)(=O)c2nnn3c2nc(N2CCN(c4ccccn4)CC2)c2ccccc23)cc1`, 112%; under `OCc1nc(CO)n(Cc2ccccc2)n1`, 276% [may fluoresce violet] (active).
For the compound `CSc1ccc(C#N)cc1NC(=O)c1cccc(Cl)c1`, the GFP response vs DMSO was 102%.
Under `CCOC(=O)c1c(NC(=O)CSc2nnc(CN3CCOCC3)n2C)sc2c1CCCC2` stands 99.8%; under `O=[N+]([O-])c1ccc(N/N=C/c2ccccc2)cc1`, 102%.
`CC(=O)Nc1ccc(Nc2cc(C)nc(Nc3ccc(NC(C)=O)cc3)n2)cc1`: the GFP response vs DMSO was 92%.
Regarding `CCOC(=O)c1[nH]c(C)c(C(=O)OCC(=O)N2c3ccccc3CC2C)c1C` (stereo not drawn), the GFP response vs DMSO was 105%.
Under `CCOC(=O)C(CC)Sc1ncnc2c1nnn2-c1ccc(F)cc1` (stereo not drawn) stands 191% (active); under `Cc1ccc(C2(C)NC(=O)N(CC(=O)N3CC(=O)Nc4ccccc43)C2=O)cc1` (stereo not drawn), 95%; under `Cc1nccn1CC(=O)N/N=C/c1ccc(O)c(O)c1`, 105%.
For `COc1ccc2sc(-c3ccc(N(C)C)cc3)c(-c3ccc4cc[nH]c4c3)c2c1` the value was 105%; for `O=C(COc1cc2oc(=O)c3c(c2cc1Cl)CCC3)NCCCN1CCOCC1`, 113%; for `C/C(=N\NC(=O)c1cccnc1)c1ccc(-c2ccccc2)cc1`, 189% [may fluoresce violet] (active).
For `O=C(C1Cc2ccccc2CN1C(=O)c1ccco1)N1CCN(c2ccccc2)CC1` (stereo not drawn) the value was 93.4%; for `CCOC(=O)c1sc2nc(C)nc(SCC(N)=O)c2c1C`, 105%; for `Cc1noc(C)c1-c1nc(CSc2ccc(Cl)cc2)no1`, 105%.
Regarding `COc1cc(COCC(O)CN2CCN(Cc3ccc4c(c3)OCO4)CC2)cc(OC)c1OC` (stereo not drawn), the GFP response vs DMSO was 100%.
Under `COC(=O)/C(=C\Nc1ccccc1)NC(=O)c1ccc(Cl)cc1Cl` stands 91.1%; under `CCOc1ccc2nc(N(CCCN(C)C)C(=O)c3ccc(C(=O)c4ccccc4)cc3)sc2c1`, 104%.
As to `CCOC(=O)c1c(CN2CCOCC2)n(-c2ccccc2)c2ccc(O)cc12`, the GFP response vs DMSO is 240% [may fluoresce violet] (active).
As for `COc1ccc(CNC(=O)CCN2C(=O)c3ccccc3C2=O)cc1`, the GFP response vs DMSO was 96.1%.
For `Fc1ccc(/C=N/Nc2nc(-c3cccnc3)nc3ccccc23)cc1` the value was 195% (active); for `COc1cc(C(=O)Nn2c(O)c(C3=c4ccccc4=NC3=O)sc2=S)ccc1O`, 96.1%; for `CCCCC1N2CC3([N+](=O)[O-])CN1CC([N+](=O)[O-])(C2)C3(C)C` (stereo not drawn), 96.3%.
Under `CCN(CC)Cc1csc2ccc(Br)cc12` stands 200% (active); under `CCOC(=O)C1CCN(c2c(Nc3cc(C)cc(C)c3)c(=O)c2=O)CC1`, 115%.
For `Cc1cc(C)c2nc(N(CCN(C)C)C(=O)/C=C/c3cccs3)sc2c1` the value was 110%; for `COC(=O)C(C)n1cnc2c(nnn2-c2ccc(F)cc2)c1=O` (stereo not drawn), 95.3%.
Turning to `Cc1ccc(C(=O)N2CC(=O)Nc3ccccc32)o1`, the GFP response vs DMSO was 101%.
Under `Cc1cccc(NC(=O)c2cccc(C(=O)Nc3cccc(C)c3C)n2)c1C` stands 181% [may fluoresce violet] (active).
For `CCC(CO)Oc1cc(NC(=O)c2ccc(Cl)cc2)c2ncn(C(C)C)c2c1` (stereo not drawn), the GFP response vs DMSO was 102%.
Under `Oc1ccc(C2Nc3cccc4cccc(c34)N2)cc1` stands 184% (active); under `O=C(CSc1nnc(-c2ccncc2)n1-c1ccc(Cl)cc1)Nc1ccc(C(=O)O)cc1`, 101%.
Consider `Cc1ccc(S(=O)(=O)N(Cc2cc3ccccc3[nH]c2=O)CC2CCCO2)cc1` (stereo not drawn), for which the GFP response vs DMSO is 195% [may fluoresce violet] (active).
Under `CCOC(=O)C1CCN(C(=O)C2CCN(S(=O)(=O)CC)CC2)CC1` stands 98.5%.
For the compound `CCc1cccc(C)c1NS(=O)(=O)c1cc(Br)cnc1N`, the GFP response vs DMSO was 105%.
Consider `CCc1ccc2nc(N(CCCN(C)C)C(=O)c3ccc4c(c3)OCCO4)sc2c1`, for which the GFP response vs DMSO was 104%.
For the compound `Cc1cccn2c(=O)c3cc(C(=O)NCC4CCCO4)c(=N)n(Cc4ccc(F)cc4)c3nc12` (stereo not drawn), the GFP response vs DMSO was 92.2%.
For the compound `Cc1ccc(S(=O)(=O)Oc2ccc(/C=N/NC(=O)c3c(Cl)cnn3C)cc2)cc1`, the GFP response vs DMSO is 98.8%.
Regarding `COc1ccc2cc1Oc1ccc(cc1)C[C@H]1c3cc(c(OC)cc3CCN1C)Oc1c(O)c(OC)cc3c1[C@H](C2)N(C)CC3`, the GFP response vs DMSO was 99.2%.
As to `Cc1ccc(C)c(OCC(=O)N2CCN(C(=O)c3ccco3)CC2)c1`, the GFP response vs DMSO is 105%.
As for `O=C(NNS(=O)(=O)Cc1ccccc1)c1ccc([N+](=O)[O-])cc1`, the GFP response vs DMSO is 796% [may fluoresce violet] (active).
For `CSc1ncccc1C(=O)NCc1ccccc1Cl` the value was 107%.
On to `O=C(NCC(F)(F)F)Nc1nnc(C(F)(F)F)s1`, for which the GFP response vs DMSO was 90.6%.
Turning to `Cc1ccc(C(=O)N/C(=C/C=C/c2ccccc2)C(=O)NCc2ccco2)cc1`, the GFP response vs DMSO is 95.7%.
For `COc1ccccc1CN1CCCC(N2CCN(c3ccc(F)cc3)CC2)C1` (stereo not drawn) the value was 485% [may fluoresce violet] (active); for `Cc1noc(C)c1NC(=O)Nc1ccc2c(c1)C(=O)N([C@H](C)CO)C[C@H](C)[C@@H](CN(C)C(=O)Nc1ccc(C(F)(F)F)cc1)O2`, 103%; for `O=S(=O)(NC1CC1)c1ccc(F)c(F)c1`, 101%.
Regarding `O=C(OCC(=O)N1CCCCCC1)c1ccc(Cl)nc1`, the GFP response vs DMSO was 105%.
Under `CCOCCn1c(C(C)C)nc2ccccc21` stands 94.3%; under `O=C(COC(=O)c1ccc(O)cc1O)c1ccc2c(c1)OCCO2`, 110%.
Consider `Cc1ccccc1S(=O)(=O)Cc1ccc(C(=O)NCCN2CCCCC2C)o1` (stereo not drawn), for which the GFP response vs DMSO was 460% [may fluoresce violet] (active).
For `CCc1ccccc1S(=O)(=O)Cc1ccc(C(=O)NCCc2ccccc2)o1` the value was 109%.
For `COc1cc(CO)c(C2(CO)CCCC2)cc1OC` the value was 101%; for `Cc1cc(C)c(S(=O)(=O)NCCCN2CCOCC2)cc1Br`, 103%; for `Cc1cc(C)n(-c2ccc(NC(=O)C3CCCCN3C(=O)c3cccs3)cc2)n1` (stereo not drawn), 92.9%.
Turning to `Cc1cc(=O)oc2c3c(cc(OCC(=O)NCc4ccccn4)c12)OC(C)(C)CC3`, the GFP response vs DMSO is 100%.
`CCOc1ccccc1NC(=O)C12CC3CC(C1)CC(c1ccc(C)cc1)(C3)C2`: the GFP response vs DMSO was 97.6%.
For `CC(=O)c1cccc(OCc2cc(C(=O)NC(C)Cc3cccnc3)no2)c1` (stereo not drawn) the value was 92.2%.
On to `COc1ccc(CNC(=O)COC(=O)C(CCSC)N2C(=O)c3ccccc3C2=O)cc1` (stereo not drawn), for which the GFP response vs DMSO was 106%.
Under `Cc1c(-c2ccccc2)cn2c1-c1ccc(C)n1CC2` stands 106%; under `COc1cc(C(=O)Nc2cc(C(F)(F)F)ccc2N2CCOCC2)ccc1O`, 106%.
In the case of `O=c1c(-c2ccccc2Cl)c[nH]n1-c1ccccc1`, the GFP response vs DMSO is 99.8%.
Under `C=CCC1=C/C(=C\c2c(N)n3nc(CC(=O)N4CCOCC4)sc3nc2=O)C=C(OC)C1=O` stands 102%.
